# Assay outcomes: PubChem BioAssay, National Center for Advancing Translational Sciences (NCATS)
# In the library only some 10% were active in any assay of this set; here they are far more common.
# Six1-Eya2 inh: qHTS Assay for Inhibitors of the Six1/Eya2 Interaction | Homeobox protein SIX1 (Homo sapiens) + Protein phosphatase EYA2 (Homo sapiens), … | AID 651725, 2012 | activity change, % (no concentration beside the values) | 360,000 tested, 0.56% active | AlphaScreen GST-Six1/His-Eya2 binding, biochemical; active compounds read low; in the data active means activity change below about -65%; inconclusive means mostly about -30% to -63%; further: on the % scale 0 is the no-effect control and ±100 the full control effect
#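 Compounds are tested against tagged Six1 and Eya2 proteins bridged by glutathione donor and nickel acceptor beads; after a one-hour incubation at 37 °C without light, AlphaScreen emission is recorded.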
# CtBP-E1A blk: qHTS Assay for Inhibitors of the CtBP/E1A Interaction; CtBP / adenovirus E1A interaction (AlphaScreen); activity change, % (concentration not given with the values); AlphaScreen GST-E1A/His-CtBP binding, 1536-well; active compounds read low; 340,000 tested, 0.49% active; in the data active means activity change below about -65%; inconclusive means mostly about -30% to -63%; further: on the % scale 0 is the no-effect control and ±100 the full control effect
#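 In 5 uL wells, 23 nL compound meets equimolar GST-E1A and His-CtBP (5X stock 125 nM each) for 2 h, 37 °C. Beads (5X, 50 ug/mL) then 1 h, 37 °C, dark.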
# BAZ2B block: qHTS Assay for Inhibitors of BAZ2B; Potency, µM (titrated, usually from 114 µM), without a hit: top-dose activity change, negative = inhibition, usual class: inhibitors; Bromodomain adjacent to zinc finger domain protein 2B (Homo sapiens), Q9UIF8; AlphaScreen BAZ2B-H3K14Ac peptide displacement; 360,000 tested, 4.4% active; AID 504333, 2011; further: potency means the concentration at half of the fitted maximal effect; on the % scale 0 is the no-effect control and ±100 the full control effect; nearly all actives have a fitted effect of over 60% in size
# Target sequence (Q9UIF8 whole entry, looked up, the tested form may be a part): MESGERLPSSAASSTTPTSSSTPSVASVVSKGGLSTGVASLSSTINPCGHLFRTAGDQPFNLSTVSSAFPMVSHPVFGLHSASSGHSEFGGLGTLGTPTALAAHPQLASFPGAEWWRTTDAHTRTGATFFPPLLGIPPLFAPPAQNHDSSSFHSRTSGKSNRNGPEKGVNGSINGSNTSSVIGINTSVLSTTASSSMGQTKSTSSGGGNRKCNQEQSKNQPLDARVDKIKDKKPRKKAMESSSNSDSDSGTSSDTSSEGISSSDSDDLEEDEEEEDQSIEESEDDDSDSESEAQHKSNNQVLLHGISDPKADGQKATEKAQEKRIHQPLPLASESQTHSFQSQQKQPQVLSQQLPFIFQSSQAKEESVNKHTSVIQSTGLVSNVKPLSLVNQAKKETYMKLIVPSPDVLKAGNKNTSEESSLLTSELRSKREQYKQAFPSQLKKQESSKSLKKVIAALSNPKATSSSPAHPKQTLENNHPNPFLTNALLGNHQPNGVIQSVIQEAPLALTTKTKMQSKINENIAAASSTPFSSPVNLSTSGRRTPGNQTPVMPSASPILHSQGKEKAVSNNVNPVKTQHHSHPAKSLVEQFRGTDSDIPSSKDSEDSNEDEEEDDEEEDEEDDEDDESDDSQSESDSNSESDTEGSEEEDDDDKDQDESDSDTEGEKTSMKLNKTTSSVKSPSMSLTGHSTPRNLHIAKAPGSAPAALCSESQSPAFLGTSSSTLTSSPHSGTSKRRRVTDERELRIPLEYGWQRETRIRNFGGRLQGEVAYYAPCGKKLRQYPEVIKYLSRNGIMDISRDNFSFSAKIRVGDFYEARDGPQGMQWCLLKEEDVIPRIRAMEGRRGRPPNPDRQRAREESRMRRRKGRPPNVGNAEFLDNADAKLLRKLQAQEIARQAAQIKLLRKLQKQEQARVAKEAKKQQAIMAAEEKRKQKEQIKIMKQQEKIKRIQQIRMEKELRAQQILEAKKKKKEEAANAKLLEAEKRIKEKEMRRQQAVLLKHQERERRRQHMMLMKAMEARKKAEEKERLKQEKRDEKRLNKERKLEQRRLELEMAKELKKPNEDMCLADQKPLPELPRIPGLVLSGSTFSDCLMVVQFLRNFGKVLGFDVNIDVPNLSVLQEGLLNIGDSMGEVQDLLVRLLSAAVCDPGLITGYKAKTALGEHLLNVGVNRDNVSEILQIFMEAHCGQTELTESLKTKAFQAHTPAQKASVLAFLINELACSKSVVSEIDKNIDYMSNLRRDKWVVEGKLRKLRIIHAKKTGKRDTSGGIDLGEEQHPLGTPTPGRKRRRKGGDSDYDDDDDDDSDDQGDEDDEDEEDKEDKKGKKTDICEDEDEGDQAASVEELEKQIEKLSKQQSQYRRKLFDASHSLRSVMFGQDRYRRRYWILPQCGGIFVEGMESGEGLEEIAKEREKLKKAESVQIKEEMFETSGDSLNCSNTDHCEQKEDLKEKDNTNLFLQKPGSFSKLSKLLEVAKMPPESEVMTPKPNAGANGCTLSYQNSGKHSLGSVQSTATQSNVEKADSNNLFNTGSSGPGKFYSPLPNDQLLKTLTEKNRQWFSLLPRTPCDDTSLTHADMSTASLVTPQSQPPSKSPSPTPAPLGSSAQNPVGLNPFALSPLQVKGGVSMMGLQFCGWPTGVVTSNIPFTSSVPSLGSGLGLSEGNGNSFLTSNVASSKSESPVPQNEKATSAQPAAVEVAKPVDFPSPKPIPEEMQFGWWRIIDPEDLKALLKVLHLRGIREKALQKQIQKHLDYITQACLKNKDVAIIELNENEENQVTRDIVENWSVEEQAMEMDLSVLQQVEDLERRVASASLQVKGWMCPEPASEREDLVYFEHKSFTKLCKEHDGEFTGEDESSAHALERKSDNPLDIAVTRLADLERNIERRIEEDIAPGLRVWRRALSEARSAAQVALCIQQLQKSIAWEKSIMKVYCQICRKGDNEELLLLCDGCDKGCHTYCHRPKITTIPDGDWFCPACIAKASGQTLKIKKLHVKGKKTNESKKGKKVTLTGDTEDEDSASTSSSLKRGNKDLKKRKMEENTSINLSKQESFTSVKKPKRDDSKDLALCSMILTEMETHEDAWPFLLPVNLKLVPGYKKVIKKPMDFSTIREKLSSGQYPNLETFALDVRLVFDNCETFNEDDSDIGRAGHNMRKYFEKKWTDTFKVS
#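 Inhibition is scored as reduced AlphaScreen emission. The BAZ2B/b-H3(5-23)K14Ac complex (50 nM each) in PBS pH 7.4, 0.01% Tween-20 meets compound (up to 110 uM) for 30 min at RT before bead addition.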
# JMJD2A Tudor: qHTS Assay for Inhibitors of JMJD2A-Tudor Domain | Lysine-specific demethylase 4A (Homo sapiens), O75164 | Potency, µM (highest dose often 114 µM), without a hit: top-dose activity change, negative = inhibition, actives largely listed as inhibitors | AlphaScreen JMJD2A-Tudor / H3K4me3 peptide binding | AID 504339, 2011 | 390,000 tested, 4.4% active; further: potency means the concentration at half of the fitted maximal effect; on the % scale 0 is the no-effect control and ±100 the full control effect; nearly all actives have a fitted effect of over 50% in size
# HP1b binding inh: HTS for Inhibitors of HP1-beta Chromodomain Interactions with Methylated Histone Tails; Chromobox protein homolog 1 (Homo sapiens), P83916; AlphaScreen HP1-beta / biotin-H3K9me3 peptide binding; Potency, µM (top dose mostly 114 µM), for inactives: top-dose activity change, negative = inhibition, most hits filed as inhibitors; 390,000 tested, 0.56% active; AID 540317, 2011; further: potency means the concentration at half of the fitted maximal effect; nearly all actives have a fitted effect of over 70% in size
#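 Compound inhibition of the preformed complex between 50 nM HP1-beta and 50 nM biotinylated H3K9me3 peptide was read by AlphaScreen. Buffer was PBS pH 7.4 with 0.01% Tween-20. Incubations ran 30 min at room temperature, with 10 ug/mL donor/acceptor beads.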
# G9a block: qHTS Assay for Inhibitors of Histone Lysine Methyltransferase G9a; Histone-lysine N-methyltransferase EHMT2 (Homo sapiens), Q96KQ7; G9a H3K9 monomethylation, AlphaScreen, 2 h; Potency, µM (series often up to 102 µM), without a hit: top-dose activity, negative = inhibition, usual class: inhibitors; 350,000 tested, 8.8% active; AID 504332, 2011; further: potency means the concentration at half of the fitted maximal effect; on the % scale 0 is the no-effect control and ±100 the full control effect; nearly all actives have a fitted effect of over 75% in size
#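 Signal arises when biotinylated H3K9 peptide, once monomethylated, bridges streptavidin donor and antibody-captured acceptor beads. Enzyme at 20 nM was preincubated 15 min with test compounds; peptide 500 nM and SAM 20 uM then reacted for 2 h.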
# * = called active by the depositor; ? = inconclusive; . = no result shown; [ ] = dose if it differs, or a comment. Unless noted, the call rests on the fitted dose curve; in most records, active means well fitted inhibition curve with a large enough effect; inconclusive means small, poorly fitted or top-dose-only effect; inactive means no such curve, though single readings can be large or run the other way.
SMILES,Six1-Eya2 inh,CtBP-E1A blk,BAZ2B block,JMJD2A Tudor,HP1b binding inh,G9a block
Cc1cc(C)c(NC(=O)C2CC(=O)N(c3ccc4c(c3)OCCO4)C2)c(C)c1 (stereo unspecified),-8.1,-1.3,-17.8%,?,6.1%,-14.4%
Cc1ccc(CC2CC(=O)N(C(Cc3ccccc3)C(=O)O)C2=O)cc1 (stereo unspecified),-2.2,3.1,-2.5%,3.1%,47.6%,.
CCN(CC)CCNC(=O)c1nn(-c2ccc(OC)c(Cl)c2)c(=O)c2c1c1ccccc1n2C,.,.,.,-12.0%,23.2%,4.7%[59 µM]
NC(=S)N/N=C/c1c(O)ccc2ccccc12,-90.8*,.,2.51µM*,56.2µM*,42.7%,.
CCCCNCCCOc1cc(Cl)ccc1Cl,10.4,4.0,-15.2%,-18.4%,14.1%,-34.1%[59 µM]
Cc1ccccc1OCC(=O)NC1=NCCS1,2.8,7.3,-29.4%,-7.7%,38.5%,28.2µM*
O=C(CCl)N1N=C(c2cccs2)CC1c1ccco1 (stereo unspecified),1.2,4.4,-15.6%,-24.8%,3.9%,?
CCc1nc2ccc(C(=O)Nc3cccc(NS(C)(=O)=O)c3)cn2c1N(C)C(=O)c1cccc(OC)c1,2.4,-6.4,.,.,.,.
Cc1cc2c(s1)c1cnn(Cc3ccc(Br)cc3F)c(=O)c1n2C,.,.,.,-21.9%,.,.
O=[N+]([O-])c1ccc(Nc2nc(NCCO)nc(N3CCCC3)n2)cc1,-16.1,-19.3,2.6%,-6.3%,20.0%,44.7µM*
CCN(CC#CCC(O)(c1ccccc1)c1ccccc1)C(C)C,3.3,3.8,-10.0%,-30.1%[57.1 µM],5.9%,-23.6%[59 µM]
COc1ccc(Nc2nc(NN)nc(Nc3ccc(OC)cc3)n2)cc1,-0.3,.,25.1µM*,44.7µM*,15.3%,-1.2%
COc1ccccc1CCC(=O)N(CCC1=CCCCC1)c1c(N)n(Cc2ccccc2)c(=O)[nH]c1=O,2.0,-17.0,5.5%,-14.4%,4.2%,50.1µM*
O=C(NS(=O)(=O)c1ccccc1Cl)c1ccc[nH]1,.,.,-8.8%,.,.,79.4µM*
O=c1[nH]c(=S)c2ncn(-c3ccccc3)c2[nH]1,-10.4,-9.6,?,14.1µM*,-6.9%,25.1µM*
O=C(O)CCc1ccc(S(=O)(=O)Nc2ccc(OCc3ccccc3)cc2)cc1,2.8,21.1,-14.1%,-24.3%,10.4%,44.7µM*
COc1ccc(C(=O)Nc2nc3ccc(S(C)(=O)=O)cc3s2)cc1,-1.5,-2.1,10.9%,-0.6%,42.2%,?
CC12CCC=CC1C(c1ccc3ccccc3c1)N(Cc1ccccc1)C2=O (stereo unspecified),.,.,.,-21.4%,22.1%,.
COC(=O)\C(C(C)=O)=C(/C=C/C=C/N(C)C)N(C)C,-9.8,5.7,35.5µM*,?,-4.9%,?
CC(=O)c1ccc(C(=O)N2CCc3c([nH]c4ccccc34)C2c2ccccn2)s1 (stereo unspecified),-10.3,-3.3,35.5µM*,?,2.6%,?
COc1ccc2cc(C(c3nnnn3C3CCCC3)N3CCc4ccccc4C3)c(=O)[nH]c2c1 (stereo unspecified),-6.1,-13.1,.,-25.2%,13.4%,10µM*
CCN(CC)CCN1C(=O)C(=O)/C(=C(/O)c2ccc3c(c2)CC(C)O3)C1c1ccc(OC)cc1 (stereo unspecified),25.1,-0.8,-22.5%,?,8.7%,50.1µM*
COc1ccccc1NC(=O)Cn1c(=O)n(Cc2ccc3c(c2)OCO3)c(=O)c2oc3ccccc3c21,.,.,-6.2%,-1.5%,32.8%,-8.3%[59 µM]
COc1cccc(CN2CC(C(=O)N(C)Cc3nc4ccc(F)cc4[nH]3)CCC2=O)c1 (stereo unspecified),4.9,8.9,-3.0%,8.6%,34.9%,.
O=C(Nc1cccc(-c2ccc(N3CCCCC3)nn2)c1)C(F)(F)F,-3.3,.,22.8%,-1.0%,40.4%,11.6%
SMILES,Six1-Eya2 inh,CtBP-E1A blk,BAZ2B block,JMJD2A Tudor,HP1b binding inh,G9a block
Cc1cccc(N2CCN(C(=O)c3ccc(N4CCCC4=O)cc3)CC2C)c1 (stereo unspecified),-4.5,1.4,-30.0%,-26.4%,46.5%,37.8%[0.501 µM]
CC(Sc1nc(-c2ccccc2)cc(C(F)(F)F)n1)C(=O)Nc1sc2c(c1C(N)=O)CCC2 (stereo unspecified),4.3,-2.0,-33.8%,-19.9%[57.1 µM],44.2%,?
Cc1cc(NC(=O)CCC(=O)N(Cc2ccco2)C2(C(=O)NC3CCCC3)CCCCC2)no1,-1.7,5.4,2.1%,89.1µM*,-8.3%,-4.1%
Nc1c(Cl)ncnc1NCc1ccccc1,0.5,0.3,5.5%,3.3%,25.2%,?
CCOC(=O)c1cc(-c2ccccc2)n(-c2cccc(C(=O)Nc3ccc(F)c(F)c3)c2)c1C,.,.,?,-35.9%,-16.1%,?
CCC(=O)N1CCc2cc(Br)cc(S(=O)(=O)N3CCCC(C(=O)NCc4cccc(OC)c4)C3)c21 (stereo unspecified),.,.,2.4%,-22.9%,29.4%,-5.6%[59 µM]
Cn1c(=O)c2c(SCC(=O)Nc3ccccc3F)nc(-c3ccccc3F)nc2n(C)c1=O,5.4,-11.3,-4.0%,-10.2%,8.8%,.
CCc1nnc(SCc2ccc(F)cc2Cl)c2cc3sccc3n12,.,.,-11.8%,-6.2%,45.1%,-16.1%[59 µM]
Cc1cccc2c(=O)cc(CSc3ccccc3NC(=O)c3cccc(F)c3)[nH]c12,.,.,4.7%,-1.9%,24.8%[57 µM],6.3%[59 µM]
CCOc1ccc(C(=O)/C=C/c2cn(CC(O)CN3CCc4ccccc43)c3ccccc23)cc1 (stereo unspecified),.,.,-26.1%,?,-4.6%,-26.7%[59 µM]
CCOC(=O)N1CCN(S(=O)(=O)c2ccc(NC(C)=O)cc2)CC1,30.8,5.1,1.6%,-16.8%,46.2%,.
CC1(c2ccc(Cl)cc2)NC(=S)N2C1NC(=S)N2c1ccccc1 (stereo unspecified),-4.7,-6.1,50.1µM*,-29.8%,27.0%,-113.5%[59 µM]
COc1ccc(N2C(=O)CC(N3CCN(Cc4ccc5c(c4)OCO5)CC3)C2=O)cc1 (stereo unspecified),14.1,-3.1,-1.8%,-18.5%,34.8%,39.8µM*
CCN(CC)c1ccc(NC(=O)OC)cc1,-27.1,-12.1,?,?,-28.8%,3.55µM*
CCOc1ccccc1NC(=O)CSc1ccc(-c2ccco2)nn1,-19.1,-11.7,?,-31.9%,6.2%,25.1µM*
CC(=O)Nc1sc2c(c1C(c1ccccc1Cl)N1CCN(CCO)CC1)CCCC2 (stereo unspecified),-13.0,-7.7,?,?,-9.4%,?
Cc1cccc(NC(=S)NNC(=O)Cc2ccccc2)c1,1.9,2.9,0.7%,-4.8%,12.5%,15.8µM*
